# According to PubChem BioAssay AID1159580 (chemical genetic matrix, 2015):
# Screen size: about 5,500 compounds; about 2,000 (36%) were called active. About 18% were inconclusive and are not listed. The list shows a part of the results. Unmarked numbers belong to inactive results. Rule as the data show it: active = normalized growth mostly below about 0.91 (no sharp cut-off); inconclusive = no clear call, values can overlap the other calls; inactive = mostly above about 0.92.
# Assay: chemical genetic growth profiling, strain panel (AID 1159580);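 also: tested at 20 µM; growth read once vehicle control cultures reached saturation at 30 °C; 1 = growth at the plate median or of vehicle wells; lower values mean less growth of the strain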
# Conditions: S. cerevisiae deletion strains, growth OD
structure (smiles),measurement,setting,value
CC(=O)O[C@@H]1C=C[C@@]2(C)C(C[C@@H](OC(C)=O)[C@@]3(C)C4=CC(=O)O[C@@H](c5ccoc5)[C@]4(C)CCC23)C1(C)C (stereo partly specified),normalized growth,"locus YJR066W, strain TOR1, active compounds read low",0.928
same,normalized growth,"locus YJR075W, strain HOC1, active compounds read low",1.03
same,normalized growth,"locus YKL009W, strain mrt4, active compounds read low",0.364 (active)
same,normalized growth,"locus YKL068W, active compounds read low",0.0545 (active)
same,normalized growth,"locus YKL085W, strain MDH1 (second series), active compounds read low",0.0525 (active)
same,normalized growth,"locus YKL085W, strain MDH1, active compounds read low",0.0525 (active)
same,normalized growth,"locus YKL160W, strain elf1, active compounds read low",0.988
same,normalized growth,"locus YKL190W, strain CNB1, active compounds read low",1.01
same,normalized growth,"locus YKR001C, strain vps1, active compounds read low",0.0622 (active)
same,normalized growth,"locus YKR026C, strain gcn3, active compounds read low",1.01
same,normalized growth,"locus YKR091W, strain srl3, active compounds read low",0.982
same,normalized growth,"locus YLL001W, strain dnm1, active compounds read low",1.02
same,normalized growth,"locus YLL026W, active compounds read low",1.01
same,normalized growth,"locus YLL041C, strain sdh2, active compounds read low",0.999
same,normalized growth,"locus YLR027C, strain aat2, active compounds read low",1
same,normalized growth,"locus YLR039C, strain RIC1, active compounds read low",0.982
same,normalized growth,"locus YLR058C, strain SHM2, active compounds read low",1.01
same,normalized growth,"locus YLR102C, strain apc9, active compounds read low",0.0602 (active)
same,normalized growth,"locus YLR113W, strain HOG1, active compounds read low",1.01
same,normalized growth,"locus YLR221C, strain rsa3, active compounds read low",1.05
same,normalized growth,"locus YLR258W, strain gsy2, active compounds read low",0.999
same,normalized growth,"locus YLR262C, strain YPT6 (second series), active compounds read low",0.96
same,normalized growth,"locus YLR262C, strain YPT6, active compounds read low",0.986
same,normalized growth,"locus YLR268W, strain sec22, active compounds read low",0.0676 (active)
same,normalized growth,"locus YLR320W, strain mms22, active compounds read low",1.02
same,normalized growth,"locus YLR330W, strain CHS5, active compounds read low",1.01
same,normalized growth,"locus YLR342W, strain FKS1 (second series), active compounds read low",1.03
same,normalized growth,"locus YLR342W, strain FKS1, active compounds read low",0.994
same,normalized growth,"locus YLR357W, strain rsc2, active compounds read low",1.03
same,normalized growth,"locus YLR370C, strain arc18, active compounds read low",0.983
same,normalized growth,"locus YLR371W, strain rom2, active compounds read low",0.0619 (active)
same,normalized growth,"locus YLR384C, strain iki3, active compounds read low",0.983
same,normalized growth,"locus YLR418C, strain cdc73, active compounds read low",0.0929 (active)
same,normalized growth,"locus YML016C, strain PPZ1, active compounds read low",1.02
same,normalized growth,"locus YML032C, strain rad52, active compounds read low",0.15 (active)
same,normalized growth,"locus YML120C, strain ndi1, active compounds read low",0.994
same,normalized growth,"locus YML124C, strain tub3, active compounds read low",0.0589 (active)
same,normalized growth,"locus YMR058W, strain fet3, active compounds read low",0.984
same,normalized growth,"locus YMR078C, strain ctf18, active compounds read low",0.072 (active)
same,normalized growth,"locus YMR125W, strain sto1, active compounds read low",0.997
same,normalized growth,"locus YMR129W, active compounds read low",0.999
same,normalized growth,"locus YMR205C, strain PFK2, active compounds read low",1
same,normalized growth,"locus YMR223W, strain ubp8, active compounds read low",0.0665 (active)
same,normalized growth,"locus YMR231W, strain pep5, active compounds read low",0.991
same,normalized growth,"locus YMR263W, strain SAP30, active compounds read low",1
same,normalized growth,"locus YMR307W, strain GAS1, active compounds read low",1.06
